Measurements taken from PubChem BioAssay AID485314 (National Center for Advancing Translational Sciences (NCATS), 2010).
The whole screen tested about 340,000 compounds, of which about 4,500 (1.3%) were called active. Roughly 5% stayed inconclusive and do not appear here. Calls come from the whole dose curve; as a rule, active = well fitted inhibition curve with a large enough effect; inconclusive = small, poorly fitted or top-dose-only effect, or another doubt; inactive = no such curve, though single readings can be large or run the other way. Many of the other results were omitted from the sample, so actives are more common in it than they were.

What follows are molecules tested against DNA polymerase beta (Homo sapiens) (UniProt P06746) (assay: qHTS Assay for Inhibitors of DNA Polymerase Beta). Settings: Pol beta primer extension/strand displacement, fluorescence kinetic; series mostly up to 114 µM.
Procedure, shortened: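 Pol beta (10 nM) was preincubated with compound for 15 min at room temperature. The reaction was then started with 50 nM substrate and read immediately and after a further 10 min at room temperature.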
Potency is the fitted concentration of half-maximal effect.

Potency, inactive:
COc1ccc(NC(=O)NC(C)c2c(-n3cccc3)sc(C)c2C)cc1OC (centres undefined), COc1ccc(OC)c2sc(N3CCN(C(=O)C4COc5ccccc5O4)CC3)nc12 (centres undefined), O=C(Nc1ccc(Oc2ccccc2)cc1)C1CCN(S(=O)(=O)c2ccc(Cl)cc2)CC1, Cc1cc(Cl)ccc1OCC(=O)N(Cc1ccc(N(C)C)cc1)C1CCS(=O)(=O)C1 (centres undefined), O=C(COc1ccccc1Cl)Nc1ccc2nc(SCC(=O)N3CCCC3)sc2c1, CCOc1ccc(OCC)c(NC(=O)CN(c2ccc(C)cc2)S(=O)(=O)c2c(C)n[nH]c2C)c1, Cc1c(Cl)cccc1NC(=O)c1noc2c1CCCC2, COc1cccc(C(c2c(O)cc(C)n(Cc3ccco3)c2=O)N2CCN(c3ccccc3)CC2)c1 (centres undefined), CNc1nnc(-c2ccco2)s1, CCC(C)NC(=O)CSC1=Nc2ccccc2C2=NC(CCC(=O)NCc3ccco3)C(=O)N12 (centres undefined), COc1cccc(-c2nc(CS(=O)(=O)CC(=O)N3CCN(c4cc(C)ccc4C)CC3)c(C)o2)c1, CCC(=O)N1CCc2cc(S(=O)(=O)NC(C(=O)Nc3ccc(C(C)=O)cc3)C(C)C)ccc21 (centres undefined), O=C(Cc1ccc(F)cc1)N/N=C/c1ccc2c(c1)OCO2, CCc1nnc(NS(=O)(=O)c2ccc(NC(=S)NC(=O)c3cccs3)cc2)s1, COc1cc(OC)cc(-c2nnc(SCC(=O)Nc3ccc(C(=O)O)cc3)s2)c1, CC(C)Oc1ccc(/C=C(\NC(=O)/C=C/c2ccco2)C(=O)NCCc2nc3ccccc3[nH]2)cc1, Cc1ccc(Nc2c(-c3ccc(Cl)cc3)nc3sccn23)c(C)c1, CCOc1ccc(-n2c(O)c(/C=N/c3ccnn3Cc3ccncc3)c3ccccc3c2=O)cc1, CCOC(=O)c1c(NC(=O)CSc2cn(CCNC(=O)c3cccc(C(F)(F)F)c3)c3ccccc23)sc2c1CCC2, COc1cccc(CNC(=O)Cc2csc3nc(-c4ccccc4)cn23)c1, COc1ccc(C(=O)/C=C/c2ccc(-c3ccccc3)cc2)cc1CSCC(=O)O, O=C(Nc1nnc(Cc2ccccc2)s1)c1cnccn1, O=C(CSc1nc(=O)[nH]c2c1CCCC2)Nc1cc(C(F)(F)F)ccc1Cl, Cc1c(C(=O)N/N=C/c2ccccc2)[nH]c2c([N+](=O)[O-])cccc12, Oc1c(C(c2ccc(F)cc2)N2CCN(Cc3ccccc3)CC2)sc2nc(-c3ccco3)nn12 (centres undefined), COCC(=O)N1CCCC(C(=O)c2ccc(C(F)(F)F)cc2)C1 (centres undefined), COc1ccc(-c2nn(-c3ccccc3)cc2/C=C2/SC(=S)N(CCCC(=O)O)C2=O)c(C)c1, CC(=O)Nc1cccc(NC(=O)CSc2nccn2Cc2ccc3c(c2)OCO3)c1, Cc1cc(NC(=O)c2cccc(Cl)c2)ccc1-c1cc2ccccc2oc1=O, CCCNC(=S)N1CCCC(c2nc3ccccc3[nH]2)C1 (centres undefined), COc1ccccc1N1CCN(CC(=O)NC(=O)NCc2ccco2)CC1, COc1ccc(CNC(=O)c2ccc(NC(=O)N3CC4CCCN4c4ccccc43)cc2)cc1 (centres undefined), Cc1cccc(NC(c2cccc(F)c2)c2ccc3ccc(C)nc3c2O)n1 (centres undefined), CCOc1ccc(-n2c(O)c(/C=N/Nc3nc(C)cc(C)n3)c3ccccc3c2=O)cc1, CCc1cccc(C)c1Nc1c(-c2ccc(N(C)C)cc2)nc2ncccn12, O=C(/C=C/c1cn(CC(O)CN2CCc3ccccc32)c2ccccc12)c1ccc(Br)cc1 (centres undefined), COc1ccccc1/C=C/c1nc(C#N)c(NC(C)c2ccccc2)o1 (centres undefined), CCn1cc(C(=O)NCCc2ccccc2)c(=O)c2cc(S(=O)(=O)N3CCCCCC3)ccc21, CCOC(=O)c1ccc(S(=O)(=O)N(CCO)Cc2cc3cc(OC)c(OC)cc3[nH]c2=O)cc1

Potency, active:
CCN(CC)CCOc1ccc2c(c1)C(=NNC(=O)c1ccccn1)c1cc(OCCN(CC)CC)ccc1-2 2.82 µM, CS(=O)(=O)c1ccc2c(c1)SC1=NC(=O)/C(=C/c3ccco3)C(=N)N12 31.6 µM, N#Cc1c(N2CCCCC2)nc(N)c2c(N)nc(SCC(=O)O)cc12 35.5 µM, COCCNC(=O)Nc1ccc2nc(-c3ccco3)c(-c3ccco3)nc2c1 2.24 µM, O=C(CN1CCN(S(=O)(=O)/C=C/c2ccccc2)CC1)NC(=O)NCc1ccco1 25.1 µM, O=C(CSc1nc2ccccc2c(=O)[nH]1)Nc1nc(-c2ccc(Br)cc2)cs1 4.47 µM, Cc1cc(C)c2nc(-c3ccco3)cc(C(=O)O)c2c1 7.08 µM, Cc1cc(=O)n2[nH]c(-c3sccc3-n3c(C)ccc3C)cc2n1 44.7 µM, COc1ccc(S(=O)(=O)/N=C2\C=C(NS(=O)(=O)c3ccccc3)C(=O)c3ccccc32)cc1 79.4 µM, Cc1nc2c(c(=O)n1Cc1ccco1)c1nc3ccccc3nc1n2Cc1ccccc1 20 µM
